Calls of active or inactive are those of the source.

A short description of experiment [1]: optical density shifts of acrAB sulA E. coli – strain DRC41, OD650, 48 h, E. coli filamentation inducer project, primary screen (AID 1152).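 Note: E. coli MC1000 strain DRC41 lacking acrAB efflux pump and sulA.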 The settings on record: higher = more signal, called active from +8 up or from −8 down.
A short description of experiment [2]: probe aLefty1 binding on compound microarray – biochemical, small-molecule microarray, 635/667 nm fluorescence, primary screen (AID 1153).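 Note: score merges spot fluorescence with signal-to-noise ratio from the scanned slide images.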 Particulars: higher = more signal.
Experiment [3] can be described thus: plasmodial surface anion channel blockers, osmotic lysis – cell-based, P. falciparum Indochina, OD700, 1 h, primary screen (AID 1154). The settings on record: P. falciparum Indochina infected RBC osmotic lysis, higher = more signal, called active from +8 up or from −8 down.
Experiment [4] in a line: plasmodial surface anion channel blockers, osmotic lysis – cell-based, P. falciparum Indochina, OD700, 2 h, primary screen (AID 1155).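 Note: lysis reports solute entry through the parasite surface anion channel PSAC.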 The settings on record: P. falciparum Indochina infected erythrocytes, higher = more signal, called active from +8 up or from −8 down.
The nature of experiment [5]: changes in parasitized red cell lysis, either direction – P. falciparum Indochina, OD700, 3 h, PSAC antagonist project, primary screen (AID 1156). Particulars: P. falciparum-infected erythrocytes, osmotic lysis, higher = more signal, called active from +8 up or from −8 down.
Experiment [6] can be described thus: plasmodial surface anion channel blockers, osmotic lysis – cell-based, P. falciparum Indochina, OD700, 18 h, primary screen (AID 1157). The settings on record: P. falciparum Indochina infected erythrocytes, osmotic lysis OD700, 18 h; higher = more signal, called active from +8 up or from −8 down.
Experiment [7] is described as follows: S6 kinase pathway phospho-S6 level changes – cell-based, A549, cytoblot, luminescence, serum-stimulated, primary screen (AID 1158).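 Note: serum-stimulated A549 lung adenocarcinoma cells; signal is phosphorylated S6 detected by cytoblot immunostaining with HRP secondary.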 Particulars: 5 h, higher = more signal.
The target in experiment [8] is NADPH oxidase 2 (Homo sapiens) (UniProt P04839). The experiment in a line: compounds shifting NOX2 Amplex Red fluorescence – cell-based, HEK293-NOX2, PMA-stimulated, NOX inhibitor project, primary screen (AID 1159). Note: test concentration not given here. Particulars: 45 min, higher = more signal, called active from +8 up or from −8 down.
In experiment [9] the target is NADPH oxidase 4 (Homo sapiens) (UniProt Q9NPH5). The experiment in a line: compounds shifting NOX4 Amplex Red fluorescence – cell-based, HEK293-NOX4, tetracycline-induced, NOX inhibitor project, primary screen (AID 1160). The settings on record: HEK293-NOX4, Amplex Red H2O2 fluorescence, 45 min; higher = more signal, called active from +8 up or from −8 down.
Experiment [10] deals with NADPH oxidase 5 (Homo sapiens) (UniProt Q96PH1). The experiment in a line: compounds shifting NOX5 Amplex Red fluorescence – cell-based, HEK293-NOX5, NOX inhibitor project, primary screen (AID 1161). The settings on record: HEK293-NOX5, ionomycin, 45 min, higher = more signal.
Experiment [11] can be described thus: compound effects on lung adenocarcinoma cell viability – A549, calcein-AM fluorescence, 48 h, basal, profiling panel (AID 1162). Note: test concentration not given here. The settings on record: higher = more signal.
Experiment [12] in a line: compound effects on differentiated 3T3-L1 adipocyte viability – cell-based, 3T3-L1 adipocytes, calcein-AM fluorescence, 48 h, basal, profiling panel (AID 1163). Note: test concentration not given here. The settings on record: 3T3-L1 adipocytes viability, higher = more signal.
Experiment [13] is described as follows: compound effects on hepatocellular carcinoma cell viability – HepG2, calcein-AM fluorescence, 48 h, basal, profiling panel (AID 1164). Note: test concentration not given here. Particulars: higher = more signal.
Experiment [14] is described as follows: compound effects on multiple myeloma cell viability – MM1S, calcein-AM fluorescence, 48 h, basal, profiling panel (AID 1165).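 Note: viability of MM1S multiple myeloma cells under basal unstimulated conditions; test concentration not given here.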 Particulars: higher = more signal.
Experiment [15] in a line: calcein-AM signal in unstimulated myeloma cells – cell-based, calcein-AM fluorescence, 48 h, PK04 Diversity Set, profiling panel (AID 1166).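 Note: cells grown under basal conditions without added stimulus; test concentration not given here.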 Particulars: RPMI8226 myeloma viability, higher = more signal.
Experiment [16] in a line: JC-1 mitochondrial signal, unstimulated HepG2 cells – cell-based, JC-1 fluorescence, 24 h, 100 nL compound, profiling panel (AID 1167). Note: test concentration not given here. The settings on record: HepG2 mitochondrial potential, higher = more signal.
Experiment [17] can be described thus: JC-1 mitochondrial signal, unstimulated adipocytes – cell-based, JC-1 fluorescence, 3T3-L1 adipocytes, 24 h, 100 nL compound, profiling panel (AID 1168). Note: test concentration not given here. The settings on record: JC-1 mitochondrial fluorescence, higher = more signal, called active from +8 up or from −8 down.
A short description of experiment [18]: JC-1 mitochondrial signal, unstimulated myeloma cells – cell-based, JC-1 fluorescence, RPMI8226, 24 h, 100 nL compound, profiling panel (AID 1169). Note: test concentration not given here. Particulars: JC-1 mitochondrial potential fluorescence, higher = more signal.
Experiment [19] in a line: JC-1 mitochondrial signal, unstimulated MM1S myeloma – cell-based, JC-1 fluorescence, 24 h, 100 nL compound, profiling panel (AID 1170). Note: test concentration not given here. The settings on record: MM1S mitochondrial potential, higher = more signal.
The nature of experiment [20]: resazurin metabolic signal in A549 cells – cell-based, resazurin fluorescence, 24 h, PK04 Diversity Set, profiling panel (AID 1171). Note: test concentration not given here. The settings on record: A549 viability, higher = more signal, called active from +8 up or from −8 down.

Sequence of NADPH oxidase 2 (Homo sapiens) (P04839 whole entry, looked up): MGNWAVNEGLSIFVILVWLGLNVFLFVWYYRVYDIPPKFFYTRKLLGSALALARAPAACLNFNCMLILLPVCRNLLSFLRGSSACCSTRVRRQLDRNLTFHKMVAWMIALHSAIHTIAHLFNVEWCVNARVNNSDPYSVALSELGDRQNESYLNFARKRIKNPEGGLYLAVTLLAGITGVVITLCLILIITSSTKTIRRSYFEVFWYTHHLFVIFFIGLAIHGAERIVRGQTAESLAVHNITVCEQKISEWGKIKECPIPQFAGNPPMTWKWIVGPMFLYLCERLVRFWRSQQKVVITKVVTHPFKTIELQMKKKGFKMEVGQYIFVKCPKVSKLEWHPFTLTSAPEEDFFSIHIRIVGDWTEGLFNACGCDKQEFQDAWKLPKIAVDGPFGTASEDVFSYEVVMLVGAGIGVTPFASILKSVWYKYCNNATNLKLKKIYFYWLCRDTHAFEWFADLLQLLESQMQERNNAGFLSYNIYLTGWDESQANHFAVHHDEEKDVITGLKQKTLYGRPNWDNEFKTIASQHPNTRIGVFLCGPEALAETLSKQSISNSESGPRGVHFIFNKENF
Sequence of NADPH oxidase 5 (Homo sapiens) (Q96PH1 whole entry, looked up): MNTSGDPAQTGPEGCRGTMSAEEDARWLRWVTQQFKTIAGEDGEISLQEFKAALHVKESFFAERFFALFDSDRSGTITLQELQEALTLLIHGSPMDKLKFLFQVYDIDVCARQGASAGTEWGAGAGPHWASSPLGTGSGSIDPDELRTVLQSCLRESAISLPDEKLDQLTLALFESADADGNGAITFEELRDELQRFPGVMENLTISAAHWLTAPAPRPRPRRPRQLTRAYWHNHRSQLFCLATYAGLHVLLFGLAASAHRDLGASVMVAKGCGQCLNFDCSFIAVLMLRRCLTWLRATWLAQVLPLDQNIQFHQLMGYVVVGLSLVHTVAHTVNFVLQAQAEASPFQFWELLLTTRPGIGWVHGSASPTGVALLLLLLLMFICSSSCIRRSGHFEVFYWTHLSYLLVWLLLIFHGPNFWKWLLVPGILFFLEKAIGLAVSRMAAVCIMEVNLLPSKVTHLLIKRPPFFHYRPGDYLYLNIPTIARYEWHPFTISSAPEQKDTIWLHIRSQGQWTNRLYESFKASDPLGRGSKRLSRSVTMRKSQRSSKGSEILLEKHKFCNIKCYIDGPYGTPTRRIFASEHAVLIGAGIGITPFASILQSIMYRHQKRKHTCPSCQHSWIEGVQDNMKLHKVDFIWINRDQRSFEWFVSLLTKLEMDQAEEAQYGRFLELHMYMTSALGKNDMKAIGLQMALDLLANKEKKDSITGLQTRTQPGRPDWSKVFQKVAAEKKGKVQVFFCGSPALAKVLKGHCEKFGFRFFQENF
Sequence of NADPH oxidase 4 (Homo sapiens) (Q9NPH5 whole entry, looked up): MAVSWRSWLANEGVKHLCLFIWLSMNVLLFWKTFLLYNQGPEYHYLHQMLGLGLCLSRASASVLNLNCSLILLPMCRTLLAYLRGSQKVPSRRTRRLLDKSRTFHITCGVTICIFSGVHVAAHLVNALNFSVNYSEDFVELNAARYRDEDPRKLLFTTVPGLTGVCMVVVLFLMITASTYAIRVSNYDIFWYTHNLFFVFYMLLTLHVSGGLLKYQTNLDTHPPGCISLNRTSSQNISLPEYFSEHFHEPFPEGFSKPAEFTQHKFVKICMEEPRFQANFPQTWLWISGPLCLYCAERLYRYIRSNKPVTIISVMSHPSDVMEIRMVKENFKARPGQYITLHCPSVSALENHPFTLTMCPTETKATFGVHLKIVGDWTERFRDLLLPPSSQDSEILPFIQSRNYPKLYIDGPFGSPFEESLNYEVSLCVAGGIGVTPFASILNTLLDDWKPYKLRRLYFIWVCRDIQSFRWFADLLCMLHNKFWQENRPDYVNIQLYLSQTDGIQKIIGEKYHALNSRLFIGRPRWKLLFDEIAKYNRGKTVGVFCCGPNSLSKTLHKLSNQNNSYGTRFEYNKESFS

Take `CCOC(=O)C1=C(C(=O)OCC)N(S(=O)(=O)CC[Si](C)(C)C)[C@H](c2ccccc2)CC1`: the z-score is -0.941 (inactive) in [1]; 1.23 (inactive) in experiment [3]; 0.763 (inactive) in [4]; 0.106 (inactive) in experiment [5]; 0.19 (inactive) in experiment [6]; -0.405 in [7]. Moreover, the z-score was -0.135 (inactive) in experiment [8]; 0.232 (inactive) in experiment [9]; 0.134 in experiment [10]; -2.6 in experiment [11]; -0.872 in experiment [12]; -2.78 in experiment [13]. Besides, the z-score in [14] was -1.02; in [15], -4.13; in experiment [16], 3.63; in [17], -0.0617 (inactive); in experiment [18] it was -0.982; in [19] it was -3.04. Moreover, the z-score in experiment [20] is 0.571 (inactive). The compound further had a composite z-score in [2] of 0.174.
For the compound `CC(C)C[C@H]1NC(=O)[C@@H](C)NC(=O)[C@@]23C(=O)N[C@@H](Cc4ccccc4)C2[C@H](C)[C@@]2(C)O[C@H]2C3/C=C/C/C=C\CNC1=O` (stereo not given in full), the z-score in [1] was -0.743 (inactive); in experiment [3] it was 0.522 (inactive); in experiment [4] it was -0.437 (inactive); in experiment [5] it was -0.435 (inactive); in experiment [6], -0.111 (inactive); in experiment [7], -0.175. In addition, the z-score was -0.115 (inactive) in experiment [8]; 1.11 (inactive) in [9]; 0.407 in experiment [10]; 0.65 in [11]; 0.305 in experiment [12]; -0.363 in [13]. For the same compound, the z-score in [14] is -0.256; in [15], -0.64; in experiment [16], -0.553; in experiment [17], 0.023 (inactive); in [18], 0.471; in experiment [19], 0.191. The z-score in experiment [20] is -0.0639 (inactive). This compound also yielded a composite z-score in experiment [2] of -0.431.
As for `CC(C)C(=C=CC[C@@H](O)c1ccccc1OCCO)C[C@@H](O)c1cc(Cl)cc(Cl)c1O`, the z-score in experiment [1] was -0.701 (inactive); in [3], 22.2 (active); in experiment [4], 5.74 (inactive); in experiment [5] it was -0.0473 (inactive); in experiment [6], 1.56 (inactive); in experiment [7] it was -0.844. Further, the z-score in [8] is -1.79 (inactive); in [9], -1.46 (inactive); in experiment [10] it was -1.8; in experiment [11], -0.551; in [12], 0.493; in [13], -1.07. Further, the z-score is -3.43 in experiment [14]; -3.96 in experiment [15]; -2.61 in experiment [16]; -0.00407 (inactive) in [17]; -0.847 in experiment [18]; -1.31 in experiment [19]. The z-score in experiment [20] is 0.0062 (inactive). In experiment [2], the composite z-score came to 0.0004.
As for `CCCCC(O)C1C=CC2C(=O)NC(=O)C2N1Nc1ccccn1` (stereo not given), the z-score was -2.16 (inactive) in experiment [1]; -0.162 (inactive) in experiment [3]; 0.387 (inactive) in experiment [4]; -0.343 (inactive) in [5]; 0.483 (inactive) in experiment [6]; -1.11 in experiment [7]. The z-score was -1.48 (inactive) in experiment [8]; -2.5 (inactive) in [9]; -2.17 in experiment [10]; -0.795 in experiment [11]; -0.291 in experiment [12]; 1.18 in experiment [13]. For the same compound, the z-score in [14] is 0.106; in experiment [15], 0.0087; in experiment [16] it was -1.68; in experiment [17], -0.285 (inactive); in experiment [18], 0.617; in [19] it was -0.00704. For the same compound, the z-score in [20] is -0.751 (inactive). Further, the composite z-score in [2] was 0.235.
Regarding `CCCCCCc1nc(-c2ccc(OC)nc2)cc2c1[Si](C(C)C)(C(C)C)OC2`, the z-score in [1] was -0.45 (inactive); in [3] it was 2.62 (inactive); in experiment [4], 0.0409 (inactive); in experiment [5], -0.484 (inactive); in [6], -0.179 (inactive); in experiment [7] it was 0.366. The z-score was -4.66 (inactive) in [8]; -2.14 (inactive) in [9]; -4.22 in experiment [10]; -0.848 in experiment [11]; 0.608 in experiment [12]; 0.238 in [13]. Further, the z-score is -2.15 in [14]; -3.11 in [15]; -1.91 in experiment [16]; -0.191 (inactive) in [17]; -0.791 in experiment [18]; -0.368 in experiment [19]. The z-score in experiment [20] is 0.552 (inactive). In experiment [2], this compound had a composite z-score of -0.103.

These data come from PubChem BioAssay.
